Measurements taken from the supplement of paper PMC11732987, “Enantioselective OTUD7B fragment discovery through chemoproteomics screening and high-throughput optimisation” (Communications Chemistry, 2025).

Legend:
Assay in all cases: log2 ratio of Biotin-Ahx-Ub-VS probe labelling (fragment/DMSO); higher = less target engagement (more negative = stronger competition), active = hit call of the paper (q ≤ 0.05, log2 ratio ≤ -1)
Settings in all cases: compound concentration: 200 uM; treatment time: 3 h
[1] = target: USP34 (UniProt Q70CQ2)
Procedure, shortened: (§1)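 The table lists average log2 ratios of fragment over vehicle, from an unpaired t-test on global-median-normalised Spectronaut label-free quantities. Proteins with ≥2 unique peptides were used. Samples were HEK293T lysate (495 µg) treated in triplicate with fragment at 200 µM or vehicle for 3 h, then with Biotin-Ahx-Ub-VS (0.5 µM final) for 1 h, with labelled DUBs NeutrAvidin-enriched and run by diaPASEF LC-MS/MS.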

[2] = target: T1, USP36 (UniProt Q9P275)
T1 sequence (whole entry): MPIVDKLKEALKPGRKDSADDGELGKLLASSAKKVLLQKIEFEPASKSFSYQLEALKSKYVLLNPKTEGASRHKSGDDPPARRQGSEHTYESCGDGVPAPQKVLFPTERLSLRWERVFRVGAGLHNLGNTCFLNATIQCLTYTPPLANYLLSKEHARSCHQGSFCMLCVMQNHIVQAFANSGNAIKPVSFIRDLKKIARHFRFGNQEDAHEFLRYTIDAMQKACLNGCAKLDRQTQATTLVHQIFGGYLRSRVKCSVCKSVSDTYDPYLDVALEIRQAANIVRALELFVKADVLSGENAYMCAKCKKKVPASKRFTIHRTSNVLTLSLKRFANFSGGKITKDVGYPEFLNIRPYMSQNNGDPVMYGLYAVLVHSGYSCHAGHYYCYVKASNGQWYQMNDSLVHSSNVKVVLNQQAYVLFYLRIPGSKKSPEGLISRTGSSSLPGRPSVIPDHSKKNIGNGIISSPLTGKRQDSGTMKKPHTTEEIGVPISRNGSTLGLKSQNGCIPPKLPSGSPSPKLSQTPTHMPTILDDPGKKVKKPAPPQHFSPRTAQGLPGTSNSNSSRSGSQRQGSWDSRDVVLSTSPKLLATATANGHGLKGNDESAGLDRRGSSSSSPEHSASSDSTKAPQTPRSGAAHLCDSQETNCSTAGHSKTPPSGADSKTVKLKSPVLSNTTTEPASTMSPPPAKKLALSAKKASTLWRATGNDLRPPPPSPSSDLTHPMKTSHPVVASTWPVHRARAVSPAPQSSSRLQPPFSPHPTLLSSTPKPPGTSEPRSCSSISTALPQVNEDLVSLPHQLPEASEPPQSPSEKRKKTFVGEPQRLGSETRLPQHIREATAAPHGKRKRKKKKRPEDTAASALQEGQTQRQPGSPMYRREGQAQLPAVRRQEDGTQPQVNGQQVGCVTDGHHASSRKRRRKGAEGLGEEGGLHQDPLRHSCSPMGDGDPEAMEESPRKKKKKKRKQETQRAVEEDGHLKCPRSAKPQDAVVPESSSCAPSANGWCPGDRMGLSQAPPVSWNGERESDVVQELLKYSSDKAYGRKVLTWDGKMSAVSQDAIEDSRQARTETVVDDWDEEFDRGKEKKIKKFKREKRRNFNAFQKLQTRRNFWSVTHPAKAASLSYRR
Procedure, shortened: as §1

[3] = target: T2, USP38 (UniProt Q8NB14)
T2 sequence (whole entry): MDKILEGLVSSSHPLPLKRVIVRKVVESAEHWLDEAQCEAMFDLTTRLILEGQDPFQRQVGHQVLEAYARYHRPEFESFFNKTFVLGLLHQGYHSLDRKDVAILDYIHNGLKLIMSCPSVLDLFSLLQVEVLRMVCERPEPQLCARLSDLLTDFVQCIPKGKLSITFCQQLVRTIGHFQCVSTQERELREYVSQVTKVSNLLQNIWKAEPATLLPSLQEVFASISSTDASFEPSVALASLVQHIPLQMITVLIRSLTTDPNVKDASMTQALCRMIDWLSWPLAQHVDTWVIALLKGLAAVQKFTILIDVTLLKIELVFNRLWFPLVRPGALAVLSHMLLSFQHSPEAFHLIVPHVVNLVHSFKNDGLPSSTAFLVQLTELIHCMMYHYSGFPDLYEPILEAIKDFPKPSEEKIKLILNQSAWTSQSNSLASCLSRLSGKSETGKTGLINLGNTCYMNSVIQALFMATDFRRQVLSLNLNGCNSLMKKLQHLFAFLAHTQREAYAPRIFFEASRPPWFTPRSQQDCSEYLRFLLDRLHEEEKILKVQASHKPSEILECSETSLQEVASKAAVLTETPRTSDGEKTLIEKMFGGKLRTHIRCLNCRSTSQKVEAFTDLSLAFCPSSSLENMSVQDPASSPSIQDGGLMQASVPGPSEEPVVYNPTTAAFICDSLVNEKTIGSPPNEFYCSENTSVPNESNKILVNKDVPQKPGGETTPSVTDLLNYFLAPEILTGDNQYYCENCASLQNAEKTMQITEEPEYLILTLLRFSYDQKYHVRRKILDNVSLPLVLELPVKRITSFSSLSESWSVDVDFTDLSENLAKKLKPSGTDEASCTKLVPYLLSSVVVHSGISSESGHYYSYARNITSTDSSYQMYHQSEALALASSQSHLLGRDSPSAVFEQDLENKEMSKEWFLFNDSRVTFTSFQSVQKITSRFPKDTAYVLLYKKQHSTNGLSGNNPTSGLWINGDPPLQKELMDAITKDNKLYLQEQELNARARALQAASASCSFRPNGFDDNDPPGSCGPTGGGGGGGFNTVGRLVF
Procedure, shortened: as §1

[4] = target: T3, USP39 (UniProt Q53GS9)
T3 sequence (whole entry): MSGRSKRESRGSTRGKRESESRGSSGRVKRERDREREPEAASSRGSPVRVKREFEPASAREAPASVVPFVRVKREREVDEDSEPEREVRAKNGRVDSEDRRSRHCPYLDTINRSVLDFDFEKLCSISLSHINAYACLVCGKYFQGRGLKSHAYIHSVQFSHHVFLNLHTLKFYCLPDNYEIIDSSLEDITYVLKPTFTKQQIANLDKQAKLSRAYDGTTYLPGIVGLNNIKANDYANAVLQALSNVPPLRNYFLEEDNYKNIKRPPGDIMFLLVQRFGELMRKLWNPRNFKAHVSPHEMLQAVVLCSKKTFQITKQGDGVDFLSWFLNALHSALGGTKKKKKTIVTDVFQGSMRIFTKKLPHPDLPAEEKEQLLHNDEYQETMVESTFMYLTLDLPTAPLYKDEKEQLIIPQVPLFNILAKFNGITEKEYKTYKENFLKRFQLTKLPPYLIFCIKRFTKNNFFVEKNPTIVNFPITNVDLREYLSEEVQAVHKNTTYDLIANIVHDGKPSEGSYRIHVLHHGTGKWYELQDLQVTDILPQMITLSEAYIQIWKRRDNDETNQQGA
Procedure, shortened: as §1

[5] = target: T4, USP4 (UniProt Q13107)
T4 sequence (whole entry): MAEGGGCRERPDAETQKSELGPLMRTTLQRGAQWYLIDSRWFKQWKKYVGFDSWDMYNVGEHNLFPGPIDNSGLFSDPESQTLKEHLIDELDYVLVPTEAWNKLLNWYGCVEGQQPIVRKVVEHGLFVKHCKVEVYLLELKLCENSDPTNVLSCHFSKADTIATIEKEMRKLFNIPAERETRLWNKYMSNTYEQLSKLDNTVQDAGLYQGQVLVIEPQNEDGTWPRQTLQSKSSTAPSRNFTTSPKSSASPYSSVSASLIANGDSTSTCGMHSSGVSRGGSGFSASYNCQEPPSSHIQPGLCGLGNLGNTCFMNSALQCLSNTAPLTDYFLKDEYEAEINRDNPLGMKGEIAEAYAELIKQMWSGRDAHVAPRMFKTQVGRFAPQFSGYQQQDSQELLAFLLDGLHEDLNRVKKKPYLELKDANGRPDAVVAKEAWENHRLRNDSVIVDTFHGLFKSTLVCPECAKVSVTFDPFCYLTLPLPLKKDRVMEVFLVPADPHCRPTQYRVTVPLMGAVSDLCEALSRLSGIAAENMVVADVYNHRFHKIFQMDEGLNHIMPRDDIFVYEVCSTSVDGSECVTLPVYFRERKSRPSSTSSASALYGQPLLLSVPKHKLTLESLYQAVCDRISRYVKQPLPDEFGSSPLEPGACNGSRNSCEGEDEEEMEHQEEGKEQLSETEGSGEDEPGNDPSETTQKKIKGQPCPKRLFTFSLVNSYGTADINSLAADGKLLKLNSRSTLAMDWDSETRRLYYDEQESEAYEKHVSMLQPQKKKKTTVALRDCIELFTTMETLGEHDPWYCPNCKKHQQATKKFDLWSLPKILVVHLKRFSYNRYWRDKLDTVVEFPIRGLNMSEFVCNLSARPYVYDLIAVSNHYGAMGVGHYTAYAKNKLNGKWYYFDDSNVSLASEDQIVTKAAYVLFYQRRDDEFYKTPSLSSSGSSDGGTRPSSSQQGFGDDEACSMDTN
Procedure, shortened: as §1

Measured: log2 ratio of Biotin-Ahx-Ub-VS probe labelling

Sequence of USP34 (Q70CQ2 whole entry, the tested form may be a part): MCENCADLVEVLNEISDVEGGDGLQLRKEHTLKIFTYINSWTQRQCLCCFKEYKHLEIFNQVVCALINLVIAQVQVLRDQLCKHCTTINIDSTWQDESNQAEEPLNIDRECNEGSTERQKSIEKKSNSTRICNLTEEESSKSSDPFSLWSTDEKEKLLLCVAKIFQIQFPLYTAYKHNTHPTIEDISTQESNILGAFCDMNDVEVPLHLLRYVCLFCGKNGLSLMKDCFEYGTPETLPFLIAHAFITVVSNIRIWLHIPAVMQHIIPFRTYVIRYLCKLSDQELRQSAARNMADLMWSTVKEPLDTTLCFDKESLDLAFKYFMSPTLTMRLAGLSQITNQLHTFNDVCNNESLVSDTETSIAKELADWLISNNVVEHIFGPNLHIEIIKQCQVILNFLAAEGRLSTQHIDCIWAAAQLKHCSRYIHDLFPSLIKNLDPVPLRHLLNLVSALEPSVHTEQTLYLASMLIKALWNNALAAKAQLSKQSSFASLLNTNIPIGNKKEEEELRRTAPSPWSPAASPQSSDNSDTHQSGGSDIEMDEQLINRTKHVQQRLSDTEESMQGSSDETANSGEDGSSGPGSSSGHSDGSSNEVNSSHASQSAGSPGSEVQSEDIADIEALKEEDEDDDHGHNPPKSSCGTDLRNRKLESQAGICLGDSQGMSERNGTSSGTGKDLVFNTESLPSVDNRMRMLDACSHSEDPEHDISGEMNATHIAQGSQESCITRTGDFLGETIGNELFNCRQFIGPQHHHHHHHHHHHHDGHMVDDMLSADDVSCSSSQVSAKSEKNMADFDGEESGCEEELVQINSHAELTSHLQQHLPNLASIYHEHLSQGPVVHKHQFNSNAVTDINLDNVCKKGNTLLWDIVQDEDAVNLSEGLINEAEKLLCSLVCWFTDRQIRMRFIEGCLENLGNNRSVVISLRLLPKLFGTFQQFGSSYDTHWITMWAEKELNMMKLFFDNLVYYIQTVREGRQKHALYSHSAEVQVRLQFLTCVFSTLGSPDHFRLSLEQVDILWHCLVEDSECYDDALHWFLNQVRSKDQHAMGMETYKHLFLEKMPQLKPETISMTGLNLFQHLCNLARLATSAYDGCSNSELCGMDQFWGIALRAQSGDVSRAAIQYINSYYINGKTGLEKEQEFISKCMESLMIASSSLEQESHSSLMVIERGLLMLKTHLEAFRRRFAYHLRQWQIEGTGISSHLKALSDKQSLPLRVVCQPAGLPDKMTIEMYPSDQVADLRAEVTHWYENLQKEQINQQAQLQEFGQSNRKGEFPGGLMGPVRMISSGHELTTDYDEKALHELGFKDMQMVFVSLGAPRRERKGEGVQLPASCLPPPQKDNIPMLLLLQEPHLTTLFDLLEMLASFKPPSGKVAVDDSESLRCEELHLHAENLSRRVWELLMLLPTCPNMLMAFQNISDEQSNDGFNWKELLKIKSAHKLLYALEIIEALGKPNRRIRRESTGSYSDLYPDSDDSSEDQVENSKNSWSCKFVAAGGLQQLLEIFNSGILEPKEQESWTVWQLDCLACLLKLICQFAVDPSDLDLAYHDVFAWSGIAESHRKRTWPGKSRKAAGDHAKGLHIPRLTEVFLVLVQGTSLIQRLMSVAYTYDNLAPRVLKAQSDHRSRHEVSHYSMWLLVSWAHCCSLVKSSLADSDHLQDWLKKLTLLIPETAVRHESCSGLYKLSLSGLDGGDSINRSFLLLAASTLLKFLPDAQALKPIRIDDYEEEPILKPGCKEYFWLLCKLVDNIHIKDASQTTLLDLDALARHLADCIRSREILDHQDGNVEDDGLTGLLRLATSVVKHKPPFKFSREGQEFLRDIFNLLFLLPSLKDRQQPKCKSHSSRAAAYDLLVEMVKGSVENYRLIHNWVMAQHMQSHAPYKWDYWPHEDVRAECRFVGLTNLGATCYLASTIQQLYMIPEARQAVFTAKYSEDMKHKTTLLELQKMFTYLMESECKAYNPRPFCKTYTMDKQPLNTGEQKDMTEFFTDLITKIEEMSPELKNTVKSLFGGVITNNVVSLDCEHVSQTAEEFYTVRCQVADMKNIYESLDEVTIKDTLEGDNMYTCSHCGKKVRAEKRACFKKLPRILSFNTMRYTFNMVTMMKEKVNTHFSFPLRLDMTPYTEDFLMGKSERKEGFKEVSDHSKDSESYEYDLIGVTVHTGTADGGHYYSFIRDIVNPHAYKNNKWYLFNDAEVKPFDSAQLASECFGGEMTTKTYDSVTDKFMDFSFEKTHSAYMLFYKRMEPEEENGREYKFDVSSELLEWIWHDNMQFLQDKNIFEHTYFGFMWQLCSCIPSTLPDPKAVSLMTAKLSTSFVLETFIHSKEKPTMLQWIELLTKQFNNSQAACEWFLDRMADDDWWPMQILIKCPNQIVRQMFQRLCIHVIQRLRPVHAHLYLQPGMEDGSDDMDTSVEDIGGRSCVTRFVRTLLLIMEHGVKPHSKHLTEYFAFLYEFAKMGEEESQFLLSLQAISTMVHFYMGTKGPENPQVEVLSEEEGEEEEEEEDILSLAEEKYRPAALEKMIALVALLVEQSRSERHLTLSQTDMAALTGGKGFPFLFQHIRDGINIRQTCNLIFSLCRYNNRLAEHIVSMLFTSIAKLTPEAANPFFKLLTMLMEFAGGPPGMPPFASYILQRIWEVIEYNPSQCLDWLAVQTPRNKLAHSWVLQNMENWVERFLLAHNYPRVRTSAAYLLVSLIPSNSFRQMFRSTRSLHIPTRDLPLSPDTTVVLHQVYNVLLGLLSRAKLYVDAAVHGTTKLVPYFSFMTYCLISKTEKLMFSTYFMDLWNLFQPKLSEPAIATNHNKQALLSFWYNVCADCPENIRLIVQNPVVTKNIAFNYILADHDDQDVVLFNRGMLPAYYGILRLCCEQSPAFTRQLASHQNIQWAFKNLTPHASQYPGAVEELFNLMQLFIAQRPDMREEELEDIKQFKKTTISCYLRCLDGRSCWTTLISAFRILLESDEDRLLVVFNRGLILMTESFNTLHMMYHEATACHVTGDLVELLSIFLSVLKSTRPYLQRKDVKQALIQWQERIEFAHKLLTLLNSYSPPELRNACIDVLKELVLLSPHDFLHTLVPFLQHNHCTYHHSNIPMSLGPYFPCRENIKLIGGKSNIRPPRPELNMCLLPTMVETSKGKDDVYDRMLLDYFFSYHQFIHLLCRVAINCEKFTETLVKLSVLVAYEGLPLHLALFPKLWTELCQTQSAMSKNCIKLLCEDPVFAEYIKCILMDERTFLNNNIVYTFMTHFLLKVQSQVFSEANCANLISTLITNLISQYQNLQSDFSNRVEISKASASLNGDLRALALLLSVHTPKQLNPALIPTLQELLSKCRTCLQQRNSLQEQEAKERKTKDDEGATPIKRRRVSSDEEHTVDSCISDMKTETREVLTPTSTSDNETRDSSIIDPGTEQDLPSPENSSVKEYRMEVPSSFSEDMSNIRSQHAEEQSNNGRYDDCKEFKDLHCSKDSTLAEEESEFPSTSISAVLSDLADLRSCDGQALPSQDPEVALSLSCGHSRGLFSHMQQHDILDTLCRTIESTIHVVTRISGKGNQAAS

O=C(CCl)NCc1noc(C2CC2)n1
inactive: [1] -0.18 | [2] -0.144 | [3] -0.0158 | [4] 0.182 | [5] 0.00316
